PLK1 PBD block – PLK1 (human) polo-box domain binding inhibition; Potency, µM, inactives show max response, negative = inhibition, actives largely listed as inhibitors; Plk1 PBD binding of FITC phosphopeptide, fluorescence polarization; 360,000 tested, 2.8% active; P53350; further: potency means the concentration at half of the fitted maximal effect; series mostly up to about 57 µM; on the % scale 0 is the no-effect control and ±100 the full control effect; nearly all actives have a fitted effect of over 65% in size
Target sequence (P53350 whole entry, looked up, the tested form may be a part): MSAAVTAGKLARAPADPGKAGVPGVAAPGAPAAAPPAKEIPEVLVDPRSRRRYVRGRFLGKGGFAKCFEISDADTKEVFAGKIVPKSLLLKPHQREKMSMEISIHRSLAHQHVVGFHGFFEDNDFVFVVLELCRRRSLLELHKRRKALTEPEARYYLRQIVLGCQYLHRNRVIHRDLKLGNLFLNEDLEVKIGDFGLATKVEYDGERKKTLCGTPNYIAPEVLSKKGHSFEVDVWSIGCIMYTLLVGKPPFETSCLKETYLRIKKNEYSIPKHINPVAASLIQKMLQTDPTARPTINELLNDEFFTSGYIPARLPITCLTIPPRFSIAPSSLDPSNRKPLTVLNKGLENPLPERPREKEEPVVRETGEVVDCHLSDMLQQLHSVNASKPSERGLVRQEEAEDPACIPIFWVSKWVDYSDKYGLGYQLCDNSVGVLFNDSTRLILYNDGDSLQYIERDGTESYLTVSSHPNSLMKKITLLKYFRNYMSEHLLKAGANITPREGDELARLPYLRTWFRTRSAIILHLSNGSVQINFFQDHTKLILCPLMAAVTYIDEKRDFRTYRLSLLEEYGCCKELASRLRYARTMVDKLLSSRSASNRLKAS
JMJD2A Tudor inh – inhibitors of human JMJD2A Tudor domain. AlphaScreen JMJD2A-Tudor / H3K4me3 peptide binding. O75164. 390,000 tested, 4.4% active. Potency, µM (doses to about 114 µM), for the others: top-dose activity change, negative = inhibition, hits mostly inhibitors. AID 504339; further: potency means the concentration at half of the fitted maximal effect; on the % scale 0 is the no-effect control and ±100 the full control effect; nearly all actives have a fitted effect of over 50% in size
GCN5L2 inh – GCN5L2 (KAT2A) acetyltransferase inhibition; AID 504327; 390,000 tested, 0.21% active; GCN5L2 HAT assay, ThioGlo1 CoA-SH fluorescence; Q92830; Potency, µM (series often up to 58.9 µM), without a hit: at the top dose activity change, negative = inhibition, usual class: inhibitors; further: potency means the concentration at half of the fitted maximal effect; on the % scale 0 is the no-effect control and ±100 the full control effect
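Fluorescence readout, Ex340nm/Em540nm: ThioGlo1 (50uM final) reacts with free CoA thiol released as 20nM GCN5L2 acetylates H3(1-25) peptide (75uM) using acetyl-CoA (70uM). Compound and enzyme sat 15 min beforehand; 20 min room-temperature reaction.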
HP1b binding inh – HP1-beta chromodomain-methylated histone interaction inhibition; 390,000 tested, 0.56% active; P83916; AID 540317; Potency, µM (doses to about 114 µM), for inactives: at the top dose activity change, negative = inhibition, most hits filed as inhibitors; AlphaScreen HP1-beta / biotin-H3K9me3 peptide binding; further: potency means the concentration at half of the fitted maximal effect; nearly all actives have a fitted effect of over 70% in size
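Compound inhibition of the preformed complex between 50 nM HP1-beta and 50 nM biotinylated H3K9me3 peptide was read by AlphaScreen. Buffer was PBS pH 7.4 with 0.01% Tween-20. Incubations ran 30 min at room temperature, with 10 ug/mL donor/acceptor beads.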
BAZ2B inh – BAZ2B (human) inhibition | Potency, µM (titrated, usually from 114 µM), for inactives: at the top dose activity change, negative = inhibition, actives largely listed as inhibitors | AlphaScreen BAZ2B-H3K14Ac peptide displacement | 360,000 tested, 4.4% active; further: potency means the concentration at half of the fitted maximal effect; on the % scale 0 is the no-effect control and ±100 the full control effect; nearly all actives have a fitted effect of over 60% in size
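AlphaScreen displacement of biotin-H3(5-23)K14Ac peptide (50 nM final) from BAZ2B (50 nM final) in PBS pH 7.4, 0.01% Tween-20; complex preformed 30 min RT, then compounds (top 110 uM) 30 min RT, beads 20 min dark.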
PI5P4Ka inh – blocks human PI5P4K alpha kinase activity. P48426. PI5P4Kalpha enzyme, ADP-Glo luminescence, 60 min; hits give low values. max response, %. 330,000 tested, 1.2% active. AID 652105; active means max response of -50% or lower; inconclusive means between -30% and -50%; inactive means -30% or higher; further: value at the top dose of about 77 µM; on the % scale 0 is the no-effect control and ±100 the full control effect
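ADP-Glo luminescence end-point read after a 60 min room-temperature kinase reaction of PI5P4Kalpha plus substrate, initiated with ATP at 5 microM final. Buffer: 0.038 M HEPES pH 7.4, EGTA, 0.1% CHAPS, 5% DMSO.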
The depositor's hits bear a star; ? = inconclusive; . = no result given. A selection: hits, their analogues and other compounds. The true share with any hit is near 7%. Unless noted, the call rests on the fitted dose curve; in most records, active means well fitted curve in the direction sought with a large enough effect; inconclusive means small, poorly fitted or top-dose-only effect, or another doubt; inactive means no such curve, though single readings can be large; an effect the other way counts as inactive or inconclusive.

SMILES	PLK1 PBD block	JMJD2A Tudor inh	GCN5L2 inh	HP1b binding inh	BAZ2B inh	PI5P4Ka inh
COc1cc(/C=C(\C#N)C(N)=O)cc(CSc2nc3ccccc3s2)c1O	.	.	28.2µM*	.	.	.
CN1CCc2nc(SCC(=O)Nc3cccc(F)c3)c(C#N)c(-c3cccs3)c2C1	?	?	-6.7%	-21.3%	50.1µM*	.
CCCCn1cnc2cc(NCc3ccccc3Cl)ccc21	.	39.8µM*	2.6%	?	35.5µM*	.
Cc1cccc(C)c1NC(=O)C1C(c2ccc3c(c2)OCO3)=Nc2ccccc2N1C(=O)c1cccc2ccccc12 (centres undefined)	3.4%	.	.	.	.	0.2
Cc1cccc(C)c1NC(=O)CNC(=O)CCC(=O)N1CCOCC1	1.6%	-3.4%	-2.4%	8.4%	-2.4%	0.3
CCN1C[C@@H]2[C@@H]3C(=O)N(C)C(=O)[C@@H]3[C@](C)(C1=O)N2C(=O)c1ccc(Cl)cc1	-13.4%	-19.4%	.	25.0%	.	2.2
COc1ccc(/C=C2\C(=O)ON=C2c2cccc([N+](=O)[O-])c2)cc1	.	.	-18.3%	.	?	.
O=c1[nH]c2ccc(S(=O)(=O)N3CCN(S(=O)(=O)c4c(F)cccc4F)CC3)cc2[nH]c1=O	.	-30.1%	.	.	.	.
CC1CCC/C(=C\Nc2ccc(O)cc2)C1=O (centres undefined)	-5.3%	79.4µM*	-14.7%	6.3%	.	-12.4
COc1ccc(C(=O)OCC(=O)c2ccco2)cc1[N+](=O)[O-]	-2.5%	.	.	.	.	-58.8*
CCOC(=O)c1cc(-c2ccccc2)sc1NC(=O)COC	-18.1%	3.5%	-0.9%	4.4%	-24.2%	2.1
NC(=O)c1cc(C(=O)Cc2ccc(Cl)cc2)c[nH]1	6.9%	7.3%	-24.8%	16.1%	5.9%	-2.2
Cc1cc(C(=O)COC(=O)COc2ccc(C#N)cc2)c(C)n1C1CC1	0.3%	-31.0%	-9.4%	3.0%	?	-0.6
COc1cc(CN2CC(=O)N(c3cccc(Cl)c3C)C2=S)cc(OC)c1OC	-4.9%	-12.4%	-10.1%	5.2%	-10.7%	-1.7
NS(=O)(=O)c1ccc(NC(=S)NCc2ccc(Cl)cc2)cc1	10.6µM*	-23.2%	-19.5%	?	-25.7%	-5.1
C=CCn1c(NC(=O)c2ccc(Br)o2)c(C(=O)OCC)sc1=S	6.7µM*	89.1µM*	?	-39.0%	-30.3%	.
CCCN1C(=O)/C(=C/c2ccc(N3CCOCC3)cc2)NC1=S	39.4%	-18.6%	-8.5%	46.9%	-37.8%	-1.2
CCCc1cc(=O)[nH]c2nnc(SCC(=O)N3CC(C)OC(C)C3)n12 (centres undefined)	2.4%	4.8%	-1.6%	53.7%	7.2%	-2.2
S=C(NNc1ccc2ccccc2c1)NC1CCCCC1	-12.9%	3.98µM*	-7.9%	28.2µM*	8.91µM*	-2.8
CCCS(=O)(=O)Nc1ccc(N2CCCCC2)c(S(=O)(=O)Nc2ccccc2OC)c1	23.8µM*	-25.5%	-13.0%	-23.7%	-31.4%	-5.7
CCCn1c(SCC(=O)NCc2ccc(C)cc2)n[nH]c1=O	0.0%	-7.5%	-0.5%	21.3%	-2.0%	2.1
N#C/C(=C/c1cn(-c2ccccc2)nc1-c1cccc(OCc2ccc(F)cc2)c1)C(=O)NCCCn1ccnc1	-11.0%	15.8µM*	-8.1%	-20.6%	10µM*	-5.2
Cc1cn(C)c(CC(=O)Nc2cccc(C#N)c2)c1C(=O)O	.	-18.3%	-3.3%	19.9%	-19.3%	.
Cc1cc(C)c(OCCCNC2CCCC2)c(Br)c1	1.5%	79.4µM*	-4.3%	6.5%	?	1.9
CC(C)Nc1nc(-c2ccccn2)nc(-c2ccccc2)c1C#N	-8.1%	-13.9%	1.5%	1.7%	-4.9%	1.0
COC(=O)CC1Oc2ccc(C)cc2NC1=O (centres undefined)	-3.2%	-13.4%	-9.5%	38.0%	9.5%	-5.2
